{"source": "PubChem BioAssay AID1851", "about": "(National Center for Advancing Translational Sciences (NCATS), 2009)", "note": "Out of some 16,000 compounds screened, about 4,000 (25%) were called active. Roughly 26% stayed inconclusive and do not appear here. Not all results are given here. A number with no mark means an inactive call. Calls come from the whole dose curve; as a rule, active = well fitted curve in the direction sought with a large enough effect; inconclusive = small, poorly fitted or top-dose-only effect, or effect the other way; inactive = no such curve, though single readings can be large or run the other way. % is set by controls: 0 for no effect and ±100 for the full control effect.", "data": [{"biological_target": "Cytochrome P450 2C9 (Homo sapiens) (UniProt P11712)", "sequence (P11712 whole entry, looked up)": "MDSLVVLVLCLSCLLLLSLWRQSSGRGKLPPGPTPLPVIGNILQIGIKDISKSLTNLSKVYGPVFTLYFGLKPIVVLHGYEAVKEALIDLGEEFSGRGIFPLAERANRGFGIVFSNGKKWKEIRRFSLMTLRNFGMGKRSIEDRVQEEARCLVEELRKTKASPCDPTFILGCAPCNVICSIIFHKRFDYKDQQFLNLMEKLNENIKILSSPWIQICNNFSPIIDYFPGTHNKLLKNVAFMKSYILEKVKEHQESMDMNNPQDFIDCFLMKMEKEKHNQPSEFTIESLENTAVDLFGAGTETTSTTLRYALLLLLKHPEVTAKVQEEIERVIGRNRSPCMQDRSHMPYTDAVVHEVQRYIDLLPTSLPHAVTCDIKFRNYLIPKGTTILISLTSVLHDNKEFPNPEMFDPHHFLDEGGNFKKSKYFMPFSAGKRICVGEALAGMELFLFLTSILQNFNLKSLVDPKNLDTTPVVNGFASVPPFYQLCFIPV", "assay": "Cytochrome panel assay with activity outcomes", "details": "recombinant CYP, pro-luciferin dealkylation, luminescence, p450-cyp2c9; series mostly up to 57.1 µM", "values": [{"smiles": "COc1cc(-c2nnc(SC/C=C/c3ccccc3)n2N)cc(OC)c1OC", "AC50": "inactive"}, {"smiles": "Cc1cccc(NC(=O)c2ccc([N+](=O)[O-])o2)n1", "AC50": "inactive"}, {"smiles": "COc1ccc(C(=O)N2CCC3(CCCN(Cc4ccncc4)C3)CC2)cc1", "AC50": "3.16 µM (active)"}, {"smiles": "CCCCN(CCCC)CCCOC(=O)c1ccc(N)cc1", "AC50": "inactive"}, {"smiles": "O=C(c1ccco1)N1CCC2(CCCN(c3ccccc3)C2)CC1", "AC50": "inactive"}, {"smiles": "Cc1nn(CCc2n[nH]c(=S)n2-c2ccc(F)c(Cl)c2)c(C)c1[N+](=O)[O-]", "AC50": "inactive"}, {"smiles": "CN(Cc1ccco1)c1ncnc2ccc(-c3ccoc3)cc12", "activity, negative = inhibition": "-10.5% [at 2.29 µM]"}, {"smiles": "O=c1cc(CSc2nnc(-c3cccnc3)n2-c2ccccc2F)nc2sccn12", "AC50": "inactive"}, {"smiles": "Cc1c(Cl)c(S(N)(=O)=O)cc(S(N)(=O)=O)c1NC(=O)c1ccc(Cl)cc1", "activity, negative = inhibition": "-6.54% [at 11.4 µM]"}, {"smiles": "C#C[C@]1(O)CC[C@@H]2[C@H]3CCc4cc(OC)ccc4[C@@H]3CC[C@@]21C", "AC50": "inactive"}, {"smiles": "CCN(CC)S(=O)(=O)c1ccc(OC)c(NC(=O)c2cc([N+](=O)[O-])ccc2Cl)c1", "AC50": "inactive"}, {"smiles": "O=C(O)c1cccnc1C(=O)O", "AC50": "inactive"}, {"smiles": "Cc1cc(C)c2nc(-c3ccccn3)cc(C(=O)Nc3ccc(S(=O)(=O)Nc4cc(C)on4)cc3)c2c1", "AC50": "7.08 µM (active)"}, {"smiles": "CC(=O)OC[C@@H]1O[C@@H](O/N=C2/C[C@@H](O)[C@@H](O)[C@@H]3[C@@H]4C(=O)N(C(C)(C)C)C(=O)[C@H]4CC[C@H]23)[C@H](OC(C)=O)[C@H](OC(C)=O)[C@@H]1OC(C)=O", "activity, negative = inhibition": "2.66% [at 11.4 µM]"}, {"smiles": "O=C(c1coc2ccccc2c1=O)N1CCN(c2cccc(C(F)(F)F)c2)CC1", "AC50": "12.6 µM (active)"}, {"smiles": "Cc1ccc2c(c1)N(CC(=O)NC1CCC(C)CC1)C(=O)CO2", "note": "(stereo not drawn)", "AC50": "inactive"}, {"smiles": "C=CCn1c(SC(C)C(=O)NCc2ccc3c(c2)OCO3)nc2scc(-c3ccccc3)c2c1=O", "note": "(stereo not drawn)", "AC50": "2.51 µM (active)"}, {"smiles": "CC1CCN(C(=O)CN(C)S(=O)(=O)c2cccc3nsnc23)CC1", "AC50": "inactive"}, {"smiles": "CC(Sc1nc(-c2ccccc2)cc(C(F)(F)F)n1)C(=O)N1CCCCC1", "note": "(stereo not drawn)", "AC50": "8.91 µM (active)"}, {"smiles": "Cc1cc([C@](C)(N)C(=O)O)ccc1P(=O)(O)O", "AC50": "inactive"}, {"smiles": "CCN1CCCC1Cn1cnc2c([nH]c3ccc(C)cc32)c1=O", "note": "(stereo not drawn)", "AC50": "inactive"}, {"smiles": "COc1cccc2[nH]c3c(N4CC(C)CC(C)C4)ncnc3c12", "note": "(stereo not drawn)", "AC50": "10 µM (active)"}, {"smiles": "CO[C@@]12C[C@@H](COC(=O)c3cncc(Br)c3)CN(C)[C@H]1Cc1cn(C)c3cccc2c13", "AC50": "inactive"}, {"smiles": "Cc1ccc(N(C(=O)Cn2nnc(-c3ccc(F)cc3)n2)C(CC(C)C)C(=O)NCC2CCCO2)cc1", "note": "(stereo not drawn)", "AC50": "3.98 µM (active)"}, {"smiles": "CC(=O)NCCNc1nc(-c2ccc(C(=O)N(C)C)cc2)nc2ccccc12", "activity, negative = inhibition": "6.97% [at 2.29 µM]"}, {"smiles": "CC(=O)N1CCC2(CCCN(c3ccccn3)C2)CC1", "AC50": "inactive"}, {"smiles": "COc1ccccc1CCn1c(=O)c(-c2ccc(Cl)cc2)nc2cncnc21", "AC50": "3.98 µM (active)"}, {"smiles": "CN(C)CCCN1CCC2(CCC(C(C)(C)C)CC2)CC1", "activity, negative = inhibition": "13% [at 11.4 µM]"}, {"smiles": "NC(=O)C1(N2CCCCC2)CCN(C(=O)c2ccc(-n3cnnn3)cc2)CC1", "AC50": "inactive"}, {"smiles": "CN(C)C(=O)c1ccc(-c2cncnc2NCc2cccnc2)cc1", "activity, negative = inhibition": "8.29% [at 2.29 µM]"}, {"smiles": "CCOc1ccc(NC(=O)N(C2CCCCC2)C(C)c2ccncc2)cc1", "note": "(stereo not drawn)", "AC50": "3.55 µM (active)"}, {"smiles": "C[C@@H]1/C=C\\CC(=O)OC[C@H]2O[C@@H](C=C[C@@H]2O)[C@H](C)/C=C\\CC(=O)OC[C@H]2O[C@H]1C=C[C@@H]2O", "activity, negative = inhibition": "-9.33% [at 11.4 µM]"}, {"smiles": "FC(F)(F)c1ccccc1-c1cc(NCc2cccnc2)ncn1", "activity, negative = inhibition": "16.9% [at 2.29 µM]"}, {"smiles": "NC[C@](O)(CS(=O)(=O)O)c1ccc(Cl)cc1", "AC50": "inactive"}, {"smiles": "CCc1ccc(C(=O)N2CCC(c3nc4ccccc4s3)CC2)cc1", "AC50": "1.58 µM (active)"}, {"smiles": "Cc1ccc(NC(=O)/C(=C/c2cccc([N+](=O)[O-])c2)NC(=O)C2CCCCC2)c(C)c1", "AC50": "inactive"}, {"smiles": "O=C(O)c1cc2ccccc2c(S(=O)(=O)O)c1O", "activity, negative = inhibition": "10.7% [at 11.4 µM]"}, {"smiles": "CN1CCN(C(c2ccccc2)c2ccccc2)CC1", "activity, negative = inhibition": "-7.31% [at 25.6 µM]"}, {"smiles": "COc1ccc(/C=N/NC(=O)c2ccn[nH]2)cc1COc1ccc(Cl)cc1", "AC50": "12.6 µM (active)"}, {"smiles": "O=C(CSc1nc2ccccc2s1)Nc1nccs1", "AC50": "inactive"}, {"smiles": "Cc1cc(C)n(-c2nc3c(c(=O)[nH]c(=O)n3C)n2CC(C)C)n1", "AC50": "inactive"}, {"smiles": "O=C1CC(c2ccccc2)Cc2nc(N3CCc4ccccc4C3)ncc21", "note": "(stereo not drawn)", "AC50": "4.47 µM (active)"}, {"smiles": "CCN1CCN(CCCNC(=O)C(NC(=O)C2CCC(C)CC2)C(C)C)CC1", "note": "(stereo not drawn)", "AC50": "inactive"}, {"smiles": "COCCn1c(=O)c(-c2cccc(C#N)c2)nc2cnc(OCc3ccccc3)nc21", "AC50": "10 µM (active)"}, {"smiles": "O=C(Cn1cccc1C(=O)c1ccccc1)NCc1cccs1", "AC50": "inactive"}, {"smiles": "C#CCN(C)CCCOc1ccc(Cl)cc1Cl", "AC50": "inactive"}, {"smiles": "O=C(CSc1ccc(Cl)cc1)Nc1ccc(N2CCN(C(=O)c3ccc(Cl)cc3)CC2)cc1", "AC50": "5.01 µM (active)"}, {"smiles": "CCc1nnc(NC(=O)c2c(C)nn(-c3ccccc3)c2Cl)s1", "AC50": "8.91 µM (active)"}, {"smiles": "COc1cc(C(=O)NCCC(=O)NCc2ccc3c(c2)OCO3)cc(OC)c1OC", "AC50": "inactive"}, {"smiles": "N#C/C(=C\\c1ccc(O)c(O)c1)C(=O)c1ccc(O)c(O)c1", "AC50": "inactive"}, {"smiles": "COCC(=O)N1CCC2(CC1)CN(Cc1ccc(C#N)cc1)C2", "AC50": "inactive"}, {"smiles": "CCOc1ccccc1NC(=O)CCC(=O)O", "AC50": "inactive"}, {"smiles": "CC1(C)N=C(N)N=C(N)N1c1cccc(OCc2cccc([N+](=O)[O-])c2)c1", "activity, negative = inhibition": "-1.87% [at 11.4 µM]"}, {"smiles": "N#Cc1c(-c2ccc3c(c2)OCO3)ccn2nc(-c3cccc(C(F)(F)F)c3)nc12", "AC50": "inactive"}, {"smiles": "CC(=O)c1ccc(N2CCC(c3cc(-c4ccc(Cl)cc4)n[nH]3)CC2)c([N+](=O)[O-])c1", "AC50": "3.98 µM (active)"}, {"smiles": "OCCN1CCOCCOCCN(CCO)CCN(CCO)CC1", "AC50": "inactive"}, {"smiles": "CN1CCN(C(=O)c2ccc3c(=O)n4c(nc3c2)CCCCC4)CC1", "AC50": "inactive"}, {"smiles": "CSc1cccc(NC(=O)Cn2cccc2)c1", "AC50": "20 µM (active)"}, {"smiles": "CCOC(=O)c1c(-c2ccc(OC)cc2)csc1NC(=O)CCN1C(=O)c2ccccc2C1=O", "AC50": "1.41 µM (active)"}, {"smiles": "CN1CCN(c2ncc3nc(-c4cn(C)c5ccccc45)c(=O)n(CCc4ccccc4)c3n2)CC1", "AC50": "inactive"}, {"smiles": "O=C(CNc1cccc(Cl)c1)c1ccc(Cl)cc1", "AC50": "inactive"}, {"smiles": "CCNC(=S)NNC(=O)c1cc(CC(C)C)nc2ccccc12", "AC50": "2.82 µM (active)"}, {"smiles": "Cc1ccccc1-c1nccc(NCCN2CCOCC2)n1", "activity, negative = inhibition": "15.8% [at 2.29 µM]"}, {"smiles": "Cc1cccc(CNc2ccnc(-c3ccc(C(=O)N(C)C)cc3)n2)c1", "activity, negative = inhibition": "-11.3% [at 2.29 µM]"}, {"smiles": "Cc1ccc(C)c(-c2cc(C(=O)Nc3sc(C)c(C)c3C(N)=O)c3ccccc3n2)c1", "AC50": "0.794 µM (active)"}, {"smiles": "CCN(CC)CCOC(=O)[C@@H](Cc1cccc2ccccc12)C[C@@H]1CCCO1", "AC50": "inactive"}, {"smiles": "CC/C(=N/Nc1ccccc1)c1cnnc(SC)n1", "AC50": "0.891 µM (active)"}, {"smiles": "Oc1ccccc1C1Nc2cccc3cccc(c23)N1", "AC50": "8.91 µM (active)"}, {"smiles": "COc1ccc(C(Cl)=C(c2ccc(OC)cc2)c2ccc(OC)cc2)cc1", "AC50": "inactive"}, {"smiles": "O=C(NCCN1CCCC1)C1(S(=O)(=O)c2ccc(Cl)cc2)CC1", "AC50": "inactive"}, {"smiles": "N#Cc1ccc(CN2CCC3(CC2)CCN(C(=O)c2cc(C(F)(F)F)cc(C(F)(F)F)c2)CC3)cc1", "AC50": "inactive"}, {"smiles": "O=[N+]([O-])/C=C/c1cn(Cc2ccccc2)c2ccccc12", "AC50": "11.2 µM (active)"}, {"smiles": "CC(=O)N1CCN(S(=O)(=O)c2ccccc2)C1c1ccccc1", "note": "(stereo not drawn)", "AC50": "inactive"}, {"smiles": "CCCNC(=O)OC[C@@H]1O[C@H](CCON=C(C)C)C=C[C@@H]1Oc1ccc(OC)cc1", "activity, negative = inhibition": "2.96% [at 11.4 µM]"}, {"smiles": "COc1cccc(Cn2c(=O)c(-c3cn(C)c4ccccc34)nc3cnc(N4CCNCC4)nc32)c1", "AC50": "20 µM (active)"}, {"smiles": "COC(=O)C1=C(C)OC(N)=C(C#N)C1C1CCCCC1", "note": "(stereo not drawn)", "AC50": "10 µM (active)"}, {"smiles": "Cc1ccc(-n2ccnc2SCC(=O)N(CC(C)C)C2CCS(=O)(=O)C2)c(C)c1", "note": "(stereo not drawn)", "AC50": "14.1 µM (active)"}, {"smiles": "CN1C(C(=O)Nc2ccccn2)=C(O)c2ccccc2S1(=O)=O", "AC50": "3.98 µM (active)"}, {"smiles": "CCn1c(SCc2ccc(C#N)cc2)nnc1-c1ccc(S(=O)(=O)N2CCCCC2)cc1", "AC50": "4.47 µM (active)"}, {"smiles": "COC(=O)c1cc(NC(=O)N2c3ccccc3Sc3ccccc32)cc(C(=O)OC)c1", "AC50": "3.55 µM (active)"}, {"smiles": "CCc1ccc(N(C(=O)c2csnn2)C(C(=O)NCc2ccccc2)c2ccco2)cc1", "note": "(stereo not drawn)", "AC50": "14.1 µM (active)"}, {"smiles": "CSc1nc(Sc2cccc(Cl)c2)c2ccccc2n1", "AC50": "0.251 µM (active)"}, {"smiles": "O=C1Nc2ccccc2Nc2ncccc21", "AC50": "inactive"}, {"smiles": "CC(NC(=O)OCc1ccccc1)C(=O)NCC1CCCO1", "note": "(stereo not drawn)", "AC50": "inactive"}, {"smiles": "COc1cccc(OC)c1OCCNC[C@@H]1COc2ccccc2O1", "AC50": "inactive"}, {"smiles": "COc1c(C)c2c(c(O)c1C/C=C(\\C)CCC(=O)O)C(=O)OC2", "AC50": "inactive"}, {"smiles": "CC(C)(C)NC[C@@H](O)c1ccc(O)c(CO)n1", "activity, negative = inhibition": "6.16% [at 11.4 µM]"}, {"smiles": "CCOC(=O)c1sc(NS(=O)(=O)c2ccccc2)nc1C", "AC50": "1 µM (active)"}, {"smiles": "Cc1cc2nc3c(=O)[nH]c(=O)nc-3n(CC(O)C(O)C(O)CO)c2cc1C", "note": "(stereo not drawn)", "AC50": "inactive"}, {"smiles": "O=C(NNC(=S)NCc1ccco1)c1ccc(Cl)s1", "AC50": "4.47 µM (active)"}, {"smiles": "O=C(O)[C@@H](O)[C@@H](O)[C@H](O)[C@H](O)CO", "activity, negative = inhibition": "0.915% [at 11.4 µM]"}, {"smiles": "CCCCC(=O)Nc1nnc(SCC(=O)NC2CCCC2)s1", "AC50": "inactive"}, {"smiles": "COc1ccccc1C(c1nnnn1C(C)(C)C)N1CCCc2ccccc21", "note": "(stereo not drawn)", "AC50": "3.98 µM (active)"}, {"smiles": "Cc1cc(Oc2ccc(-c3ccccc3)cc2)nc(N2CCOCC2)n1", "AC50": "3.98 µM (active)"}, {"smiles": "COc1ccc(-n2c(=O)c(-c3cc(F)cc(F)c3)nc3cnc(N4CCNCC4)nc32)cc1", "AC50": "inactive"}, {"smiles": "COc1ccc(C2CC(=O)c3cnc(Nc4cc(C)cc(C)c4)nc3C2)cc1", "note": "(stereo not drawn)", "AC50": "10 µM (active)"}, {"smiles": "C[C@@H]1CCc2cc(F)cc3c(=O)c(C(=O)O)cn1c23", "activity, negative = inhibition": "17.9% [at 25.6 µM]"}, {"smiles": "CCN(CC)C(=O)CSc1nc(O)cc(=O)n1CC", "AC50": "inactive"}]}]}
